# Experimental data published in PubChem BioAssay (NCATS).
# Inconclusive results are not listed. Entries that show only a call come without a potency. Calls of active or inactive are those of the source. The call rests on the fitted dose curve; in most records, active means well fitted curve in the direction sought with a large enough effect; inconclusive means small, poorly fitted or top-dose-only effect, or another doubt; inactive means no such curve, though single readings can be large; an effect the other way counts as inactive or inconclusive.
# How the values were obtained:
# [1] = Validation qHTS assay for inhibitors of Activation Induced Cytidine Deaminase (AID): UDG Counterscreen signal (AID 1347427)
# Method in brief: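 Counterscreen read of UDG activity (2 U/mL, 4/3x) in the FRET deamination format with AID (1 uM, 4/3x), DJC20/DJC23 substrates (250 nM, 4x), 4 h at room temperature. NaOH stop, fluorescence at 560 ex/665 em.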
# [2] = molecular target: Single-stranded DNA cytosine deaminase (Homo sapiens) (UniProt Q9GZX7); assay: Validation qHTS assay for inhibitors of Activation Induced Cytidine Deaminase (AID): AID signal (AID 1347429)
# Single-stranded DNA cytosine deaminase (Homo sapiens), sequence (Q9GZX7 whole entry, looked up): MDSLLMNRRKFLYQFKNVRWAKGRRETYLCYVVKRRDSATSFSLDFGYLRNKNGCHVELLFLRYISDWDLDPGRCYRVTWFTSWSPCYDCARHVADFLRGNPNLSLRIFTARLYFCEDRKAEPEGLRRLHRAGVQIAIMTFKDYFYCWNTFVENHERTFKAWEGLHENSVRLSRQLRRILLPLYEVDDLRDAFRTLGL
# Method in brief: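 Fluorescence at 540 nm excitation and 590 nm emission reports ssDNA cytosine deamination by AID, with UDG in the same well. Compound-treated reactions ran 4 hr at room temperature with DJC20/DJC23 substrate, followed by 30 min NaOH treatment.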
# [3] = Primary qHTS for inhibitors of La Crosse Virus (LACV) - induced cell death in SH-SY5Y cells (AID 1508616);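 further: top concentration of the series differs between compounds; higher means more rescue of cells from virus-induced death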
# Method in brief: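 Protection against LACV-induced cell death is scored in SH-SY5Y cells exposed to compounds and virus (0.01 MOI) for 6 days. Data normalized to virus-infected DMSO wells and virus-free DMSO wells.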
# [4] = molecular target: Protein phosphatase 1D (Homo sapiens) (UniProt O15297); assay: RapidFire Mass Spectrometry qHTS Assay for Modulators of WT P53-Induced Phosphatase 1 (WIP1) (AID 1347424);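 further: amount of dephosphorylated VEPPL-S-QETFS peptide product formed by WIP1; series mostly up to about 63 µM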
# Protein phosphatase 1D (Homo sapiens), sequence (O15297 whole entry, looked up): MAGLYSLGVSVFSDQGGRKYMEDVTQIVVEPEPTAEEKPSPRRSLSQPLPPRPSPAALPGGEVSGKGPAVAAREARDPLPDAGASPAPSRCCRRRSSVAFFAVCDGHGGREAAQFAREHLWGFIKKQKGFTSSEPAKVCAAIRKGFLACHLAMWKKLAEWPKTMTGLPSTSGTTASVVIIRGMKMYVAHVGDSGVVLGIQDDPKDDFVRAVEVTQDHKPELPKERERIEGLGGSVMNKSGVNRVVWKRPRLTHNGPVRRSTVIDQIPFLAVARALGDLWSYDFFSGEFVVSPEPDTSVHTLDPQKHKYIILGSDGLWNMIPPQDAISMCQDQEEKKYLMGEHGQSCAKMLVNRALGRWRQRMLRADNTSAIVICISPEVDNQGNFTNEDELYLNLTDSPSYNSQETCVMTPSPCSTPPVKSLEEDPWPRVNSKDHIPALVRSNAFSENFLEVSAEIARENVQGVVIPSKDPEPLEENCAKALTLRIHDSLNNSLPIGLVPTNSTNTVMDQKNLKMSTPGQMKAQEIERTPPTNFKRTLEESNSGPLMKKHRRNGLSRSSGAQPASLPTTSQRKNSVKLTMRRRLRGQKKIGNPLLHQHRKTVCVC
# Method in brief: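 10 nM WIP1 + cpd, 1 h RT; + 2 uM VEPPL-pS-QETFS, 5 min RT; stop 0.5% formic acid; labelled product standard 1 uM; RapidFire MS. Buffer 50 mM Tris pH 7.5, 30 mM MgCl2, 1 mM TCEP.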
# [5] = molecular target: Protein phosphatase 1D (Homo sapiens) (UniProt O15297); assay: Rhodamine-PBP qHTS Assay for Modulators of WT P53-Induced Phosphatase 1 (WIP1) (AID 1347425)
# Method in brief: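 The read-out is the change in Rhodamine-PBP fluorescence (f1 - f0, ex 525/em 598 nm) as Pi is released, read each minute for 11 min. Final reaction: 5 nM WIP1, 10 uM phosphopeptide VEPPL-pS-QETFS, 10 uM Rh-PBP, 50 mM Tris-HCl pH 7.5, 30 mM MgCl2. Compound was preincubated with enzyme for 1 hour at room temperature.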
# [6] = molecular target: Calcium and integrin-binding protein 1 (Homo sapiens) (UniProt Q99828); assay: Primary qHTS for Identification of Calcium Integrin Binding Protein 1 (CIB1) Competitor (AID 1508620);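 further: GST tagged CIB1 binding a fluorescein labelled alphaIIb integrin peptide tracer; top concentration of the series differs between compounds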
# Calcium and integrin-binding protein 1 (Homo sapiens), sequence (Q99828 whole entry, looked up): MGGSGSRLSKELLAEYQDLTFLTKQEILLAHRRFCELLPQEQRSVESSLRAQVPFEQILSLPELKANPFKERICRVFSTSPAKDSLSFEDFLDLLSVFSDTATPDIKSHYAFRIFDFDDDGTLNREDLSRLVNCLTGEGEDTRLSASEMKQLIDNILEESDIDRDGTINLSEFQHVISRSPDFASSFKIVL
# Method in brief: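 CIB1-GST (1 uM final) and compound incubated 15 min at room temperature before adding FITC-alphaIIb peptide tracer (100 nM final). Competition for binding read by fluorescence polarization (ex 480, em 540) after another 15 min at room temperature.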
compound,measurement,setting,value
CCCCC/C=C\CC(O)/C=C/c1cccc(CC(O)CCCCO)n1 (stereo not given),Potency,[1],inactive
same,Potency,[2],inactive
same,Potency,[3],inactive
O=C(O)[C@@H]1C[C@@H](C(=O)O)N1,Potency,[1],inactive
same,Potency,[2],inactive
O=c1[nH]c2ccccc2n1CCCN1CCN(C(c2ccccc2)c2ccccc2)CC1,Potency,[4],inactive
same,outcome,[5],inactive
same,Potency,[6],inactive
O=C(O)/C=C/C(O)c1ccc(Cl)cc1 (stereo not given),Potency,[1],inactive
same,Potency,[2],inactive
same,Potency,[3],inactive
CCCC1(C)C(C#N)(C#N)C1(C#N)C#N,Potency,[1],inactive
same,Potency,[2],inactive
CN(C)[C@@H]1C(=O)C(C(=O)NCN2CCCC2)=C(O)[C@@]2(O)C(=O)C3=C(O)c4c(O)cccc4[C@@](C)(O)C3C[C@@H]12 (stereo not given in full),outcome,[5],inactive
Nc1c(CC(=O)O)cccc1C(=O)c1ccc(Br)cc1,outcome,[5],inactive
same,Potency,[3],inactive
same,Potency,[6],inactive
COc1ccc(-c2cc(=S)ss2)cc1,Potency,[4],inactive
same,Potency,[3],inactive
same,Potency,[6],inactive
CC(C)(C)c1nnc(NS(=O)(=O)c2ccc(N)cc2)s1,Potency,[4],inactive
same,Potency,[3],inactive
same,Potency,[6],inactive
Nc1nc2ccc([N+](=O)[O-])cc2s1,Potency,[4],inactive
same,Potency,[3],inactive
same,Potency,[6],inactive
COc1ccccc1N1CCN(CCCCNS(=O)(=O)c2cccc3c(N(C)C)cccc23)CC1,Potency,[1],inactive
same,Potency,[2],inactive
CCCCCCCCCCCC(=O)[O][Sn]([CH2]CCC)([CH2]CCC)[O]C(=O)CCCCCCCCCCC,Potency,[4],inactive
same,Potency,[3],inactive
same,Potency,[6],inactive
OC[C@H]1O[C@@H](n2cnc3c(Nc4ccccc4)ncnc32)[C@H](O)[C@@H]1O,Potency,[1],inactive
same,Potency,[2],inactive
same,Potency,[3],inactive
Cc1ccc(C(=O)O[C@H](C(=O)O)[C@@H](OC(=O)c2ccc(C)cc2)C(=O)O)cc1 (tested in a mixture with another compound),Potency,[1],inactive
same,Potency,[2],inactive
same,Potency,[3],inactive
N#C/C(=C\c1ccc(O)c(O)c1)C(=O)NCCCc1ccccc1,Potency,[1],inactive
same,Potency,[2],inactive
O=C1O/C(=C/Br)CCC1c1cccc2ccccc12 (stereo not given),Potency,[1],inactive
same,Potency,[2],inactive
CCCCN1CCC(n2c(=O)[nH]c3ccccc32)CC1,Potency,[1],inactive
same,Potency,[2],inactive
same,Potency,[3],inactive
COc1cc(NC(C)CCCN)c2ncccc2c1 (stereo not given),Potency,[4],inactive
same,Potency,[3],inactive
same,Potency,[6],inactive
CCCCC1C(=O)N(c2ccccc2)N(c2ccc(O)cc2)C1=O (stereo not given),Potency,[4],inactive
same,Potency,[3],inactive
same,Potency,[6],inactive
